Marburg entry inh: qHTS for inhibitors of binding or entry into cells for Marburg Virus; Marburg virus pseudotyped entry inhibition, cell reporter; Potency, µM (top dose mostly 37.8 µM), actives largely listed as inhibitors; 300,000 compounds, 1.8% hits; calls by dose curve; tested in HEK293 cells
VACV Venus inh: qHTS for Stage-Specific Inhibitors of Vaccinia Orthopoxvirus: Venus Reporter Primary qHTS; Vaccinia virus Venus reporter expression, fluorescence; Potency, µM (top dose mostly 36.5 µM), usual class: inhibitors; 330,000 compounds, 0.46% hits; AID 720580, 2013; calls by dose curve; tested in A549 cells; note: nearly all actives have a fitted effect of over 30% in size
HCV inh: qHTS Assay for Inhibitors of Hepatitis C Virus (HCV); Huh7.5.1 HCVcc-Cre infection, luciferase reporter, 44 h; Potency, µM (highest dose often 41.8 µM), usual class: inhibitors; 340,000 compounds, 3.4% hits; AID 651820, 2012; active = well fitted inhibition curve with a large enough effect; inconclusive = small, poorly fitted or top-dose-only effect, or another doubt; inactive = no such curve, though single readings can be large or run the other way
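Cells seeded at 1,000/well and cultured 4 h, then compounds added followed by HCVcc-Cre virus (~0.5 moi). After 44 h further culture, luciferase substrate was added, plates held 15 min at room temperature, and luminescence read for 15 sec.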
Lassa entry inh: qHTS for Inhibitors of binding or entry into cells for Lassa Virus; Lassa virus pseudotype entry inhibition, cell reporter; Potency, µM (series often up to 37.9 µM), most hits filed as inhibitors; 300,000 compounds, 1.2% hits; calls by dose curve; tested in HEK293 cells; note: nearly all actives have a fitted effect of over 50% in size
Vaccinia mCherry: qHTS for Stage-Specific Inhibitors of Vaccinia Orthopoxvirus: mCherry Reporter Primary qHTS. Vaccinia virus mCherry reporter infection, fluorescence. Potency, µM (series often up to 36.5 µM), actives largely listed as inhibitors. 310,000 compounds, 0.63% hits; calls by dose curve; tested in A549 cells; note: nearly all actives have a fitted effect of over 35% in size
HCMV inh: qHTS Assay for inhibitors of the human cytomegalovirus (HCMV); HFF cells, HCMV-luciferase reporter, 72 h; stronger effect = lower value; activity change, negative = inhibition, % at 57.5 µM; 410,000 compounds, 4.5% hits; AID 1259415, 2018; in the data active = activity change below about -60%; inconclusive = no clear call, values can overlap the other calls; inactive = above about -39%
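Compounds were evaluated in HFFs infected with an HCMV luciferase reporter virus (MOI 1 PFU/cell). Luciferase in lysates collected 72 h post infection served as the replication measure.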
Numbers stand for hits; 0 = inactive; ? = inconclusive; - = no result shown; [ ] = another dose, or the depositor's remark. Only some compounds are listed: those with a hit (about 7.8% of all), similar ones and a draw of the others.

SMILES	Marburg entry inh	VACV Venus inh	HCV inh	Lassa entry inh	Vaccinia mCherry	HCMV inh
CCc1cccc(NC(=O)C2CCN(S(=O)(=O)c3cccc(-c4noc(C)n4)c3)CC2)c1	-	0	-	?	0	-61.0
Cc1ccc(-c2csc(N3CCN(CCCn4c(-c5ccncc5)nc5ccccc54)CC3)n2)cc1	-	?	?	-	10µM	?
CCOC(=O)c1cnc2c(Cl)c(Cl)ccc2c1Nc1ccc(N(C)C)cc1	0	0	-	0	0	0
CCn1c(C)cc(C(=O)CN2C(=O)c3ccccc3S2(=O)=O)c1C	?	0	0	1.41µM	0	?
Cc1cc(-c2ccccc2)cc(C)[n+]1Cc1ccccc1	-	0	0	-	0	-92.6
Cc1nc(-c2ccc(C)c(S(=O)(=O)N3CCC(C(=O)Nc4ccc(Cl)cc4)CC3)c2)no1	-	?	-	?	0	-74.8
Cc1ccc(NC(=S)Nc2ccccn2)c(C)c1	3.98µM	0	?	?	0	0
CSc1nc2ccc(Br)cc2[nH]1	?	0	0	0	0	0
Cc1ccc(Cn2c(=O)c3ccccc3n3c(-c4cccc(O)c4)nnc23)cc1	0	0	-	0	0	0
COc1ccccc1CNC(=O)c1cnc2sc(N3CCCCC3)nn2c1=O	-	0	-	0	0	0
O=C(CSc1nnc(CNC(=O)c2ccccc2F)n1-c1ccccc1)Nc1ccccc1F	?	0	-	0	0	0
O=C([O-])c1cc(-c2ccccc2)cc(-c2ccccc2)[n+]1Cc1ccccc1	-	-	0	-	-	-78.9
O=c1[nH]c2cc([N+](=O)[O-])cc(Cl)c2c2ccccc12	-	0	-	-	?	0
COc1ccccc1Cc1c(-c2ccc(C)cc2)nc2c3ccccc3ccn12	-	-	-	-	-	0
C/C(=N\NC(=O)Cc1c[nH]c2ccccc12)c1ccc2ccccc2c1	?	0	0	3.98µM	0	0
CC(=O)Nc1sc2c(c1CN1CCN(c3ccc(F)cc3)CC1)CCCC2	10µM	0	?	?	0	0
COc1cccc([C@H]2C(C(=O)c3cccs3)=C(O)C(=O)N2c2cc(C)on2)c1	0	-	-	-	-	-
CCOP(=O)(OCC)c1cccc(O)c1	0	0	0	0	0	-65.0
Cc1cc(C(=O)CN2C(=O)c3ccccc3S2(=O)=O)c(C)n1-c1ccccc1	8.91µM	0	?	1.58µM	0	-89.4
Cc1ccc(S(=O)(=O)CC(=O)Nc2ccc(S(=O)(=O)Nc3ccccn3)cc2)cc1	-	-	0	-	-	0
COc1ccc(OC)c(CCNC(=O)c2cc3cccc4c3n2CC(C)S4)c1 (stereo not drawn)	-	0	-	0	0	0
N#Cc1c(NCc2ccccc2)ccnc1Cl	0	0	0	0	0	-69.1
Cc1ccc(S(=O)(=O)CC(=O)Nc2ccccn2)cc1	0	0	0	0	0	-62.9
O=[N+]([O-])c1cc(Cl)c(O)c(-[n+]2c(-c3ccccc3)cc(-c3ccccc3)cc2-c2ccccc2)c1	-	-	?	-	-	-75.0
CN(Cc1cccs1)[C@H]1CC[C@@]23CCCN2C(=O)CCC[C@H]3[C@H]1Cc1ccccc1	-	-	-	-	-	0
SMILES	Marburg entry inh	VACV Venus inh	HCV inh	Lassa entry inh	Vaccinia mCherry	HCMV inh
C/C(=N\NC(=O)c1c[nH]c2ccccc12)c1ccc2c(c1)OCO2	-	-	0	-	-	0
CCOC1CCCc2oc(-c3ccsc3)c(-c3cnc(OC)nc3)c21 (stereo not drawn)	-	0	-	-	0	0
Cc1cccc2cc(C#N)c(SCC(=O)N3CC(=O)Nc4ccccc43)nc12	?	?	?	?	-	-96.5
CCc1ccccc1N(C)C(=O)c1cn(-c2cccc(OC)c2)c(=O)c2ccccc12	-	0	-	0	0	?
CCOP(=O)(OCC)c1cccc(OP(=O)(c2cccc([N+](=O)[O-])c2)c2cccc([N+](=O)[O-])c2)c1	0	0[7.34 µM]	0	0	0[7.34 µM]	0
O=[N+]([O-])c1ccc(C[n+]2c(-c3ccccc3)cc(-c3ccccc3)cc2-c2ccccc2)cc1	-	0	10µM	-	0	-62.7
COc1ccc(CNc2nc(NCc3ccc(OC)cc3)n(C(=O)c3ccncc3)n2)cc1	-	-	0	-	-	0
Cc1ccc(-c2csc(N3CCN(CCCn4c(C(F)(F)F)nc5ccccc54)CC3)n2)cc1	-	0	0	-	0	?

Screens from PubChem BioAssay.
